Assay outcomes (PubChem BioAssay)
UGM FP inh: M. tuberculosis UGM enzyme inhibitors, primary screen, biochemical, fluorescence polarization, single point; UDP-galactopyranose mutase (Mycobacterium tuberculosis (strain ATCC 25618 / H37Rv)), …; 320,000 compounds, 0.06% hits; purified UGM, fluorescence polarization probe displacement; inhibition, % at 10 µM; in the data active = inhibition above about 10%, passing the limit was not always enough
Mtb bLac sens: beta-lactam sensitization of Mtb H37Rv, H37Rv; 330,000 compounds, 0.27% hits; M. tuberculosis H37Rv growth with meropenem, percent inhibition; AID 434955, 2010; inhibition, % at 25 µM; call rule not given here;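 also: growth measured after seven days incubation then overnight dye step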
Rv3671c inh: Rv3671c serine protease inhibitors, primary screen, biochemical, fluorescence polarization, M. tuberculosis H37Rv. P9WHR9. inhibition, % at 5.96 µM. 320,000 compounds, 0.048% hits. AID 2606, 2010; in the data active = inhibition above about 38%;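 also: extracellular domain of Rv3671c used as enzyme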
GDH-TPI counter: GDH-TPI coupling enzyme inhibitors, primary screen, artefact control for M. tuberculosis FBA inhibitor project, biochemical, absorbance, full deck; GDH-TPI coupled enzyme counterscreen, NADH absorbance; inhibition, % at 4.8 µM; 360,000 compounds, 1.2% hits; AID 588335, 2011; in the data active = inhibition above about 30%
Mtb FBA inh: Mtb FBA enzyme inhibitors, primary screen, biochemical, fluorescence, strain H37Rv | inhibition, % at 1 µM | purified M. tuberculosis FBA, fluorescence read-out | 360,000 compounds, 2.3% hits | AID 588726, 2011; in the data active = inhibition above about 27%
Target sequence (P9WQA3 whole entry, looked up): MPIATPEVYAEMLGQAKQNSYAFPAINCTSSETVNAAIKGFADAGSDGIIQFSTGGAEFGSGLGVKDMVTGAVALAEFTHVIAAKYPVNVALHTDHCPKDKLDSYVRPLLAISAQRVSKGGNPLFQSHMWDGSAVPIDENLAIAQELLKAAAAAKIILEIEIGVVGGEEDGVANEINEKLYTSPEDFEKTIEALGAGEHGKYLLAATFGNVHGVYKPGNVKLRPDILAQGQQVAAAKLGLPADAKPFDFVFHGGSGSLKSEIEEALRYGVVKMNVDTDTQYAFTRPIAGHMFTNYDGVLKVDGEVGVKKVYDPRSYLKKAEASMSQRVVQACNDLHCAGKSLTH
RecA splice inh: Mtb RecA intein splicing inhibitors, primary screen, biochemical, fluorescence, HTS; cell-free RecA intein splicing; inhibition, % (test concentration not listed); 290,000 compounds, 0.75% hits; AID 2221, 2009; Protein RecA (Mycobacterium tuberculosis (strain ATCC 25618 / H37Rv)), P9WHJ3; in the data active = inhibition above about 30%
A number is an active result; 0 = inactive; - = not tested or not shown; + = active, no number. A selection: hits, their analogues and other compounds. The true share with any hit is near 4%.

SMILES | UGM FP inh | Mtb bLac sens | Rv3671c inh | GDH-TPI counter | Mtb FBA inh | RecA splice inh
COc1ccc2[nH]c3c(=O)n(CCc4ccccc4)cnc3c2c1 | 0 | 0 | 0 | 0 | 95 | 0
O=C(O)c1ccc(-c2ccccc2)[nH]1 | 0 | 0 | 0 | 0 | 0 | 0
O=C(C[n+]1cccc2ccccc21)c1ccc(Cl)cc1 | 0 | 0 | 0 | 0 | 125 | 0
CC(=O)c1ccc(N2CCCCCC2)c(F)c1 | 0 | 0 | 0 | 34 | 0 | 0
COc1cccc(/C=C2\SC(N3CCCC(C)C3)=NC2=O)c1OC (centres undefined) | 0 | 0 | 0 | 33 | 0 | 0
CN1CCN(C2=C(Cl)C(=O)N(C3CCCCC3)C2=O)CC1 | 0 | 0 | 0 | 0 | 0 | 0
CC1(C)Cc2ccccc2-c2nc(NCCCO)n(-c3ccccc3)c(=O)c21 | 0 | 0 | 0 | 0 | 198.2 | 0
O=C(Cn1cc(COc2ccc3ccc(=O)oc3c2)nn1)c1ccc(O)cc1 | - | - | - | 41.2 | 0 | -
CCNS(=O)(=O)c1ccc2nc(NC(=O)c3cccnc3)sc2c1 | 0 | 0 | 0 | 70.3 | 0 | 0
O=C(N/N=C/C1CC=CCC1)c1ccc(Cl)cc1O (centres undefined) | 0 | 0 | 0 | 0 | 0 | 0
Cc1ccc(S(=O)(=O)N2CCOCC2)cc1C(=O)OC(C)C(=O)NC1CCCC1 (centres undefined) | 0 | 0 | 0 | 0 | 0 | -
CCOC(=O)c1cc2c(=O)n3cccc(C)c3nc2n(Cc2ccco2)c1=NC(=O)c1ccccc1 | 0 | 0 | 0 | 0 | + | 0
COc1ccc(-c2cc(=O)oc3cc(OC(C)C(=O)NC4CC4)ccc23)cc1 (centres undefined) | 0 | 0 | 0 | 0 | 0 | 0
COc1ccccc1/C=N/NC(=O)c1nnn(-c2nonc2N)c1-c1ccccc1 | 0 | 0 | 0 | 0 | 0 | 0
Cc1ccccc1NC(=S)NNC(=O)c1ccncc1 | 0 | 0 | 0 | 0 | 0 | 0
Cc1[nH]c2ccccc2c1CC#N | 0 | 0 | 0 | 0 | 0 | 0
CNC(=O)c1sc(-c2cccnc2)nc1C | 0 | 0 | 0 | 0 | 0 | 0
CCCCc1cc(=O)oc2cc(O)cc(O)c12 | 0 | 0 | 0 | 0 | 129 | 0
Clc1cccc(Cl)c1/C=C/c1nc2ccccc2[nH]1 | 0 | 0 | 0 | 0 | 138 | 0
O=C(O)CSc1cc(NS(=O)(=O)c2cccc([N+](=O)[O-])c2)c2ccccc2c1O | - | - | - | 0 | 0 | 95
O=C1NC2(CCCCC2)C(=O)N1CCS(=O)(=O)Oc1ccc(Br)cc1 | 0 | 0 | 0 | 0 | 0 | 0
CCOc1ccc(CNC(=S)N/N=C/c2ccncc2)cc1 | 0 | 0 | 0 | 0 | 0 | 0
O=[N+]([O-])c1cccc(OCC(O)CN2CCN(S(=O)(=O)c3cc(Cl)ccc3Cl)CC2)c1 (centres undefined) | 0 | 0 | 0 | 0 | 0 | 0
COc1ccc2cc3cc(C(=O)NC(C)C)oc3nc2c1 | 0 | 0 | 0 | 31.5 | + | 0
CCc1ccc(NC(=O)CCn2nc(C)c(S(=O)(=O)N3CCCCC3)c2C)cc1 | 0 | 0 | 0 | 0 | 0 | 0
SMILES | UGM FP inh | Mtb bLac sens | Rv3671c inh | GDH-TPI counter | Mtb FBA inh | RecA splice inh
CCCCCCCCCC[n+]1cccc2c3ccccc3ccc21 | - | - | - | 0 | 29 | 0
NS(=O)(=O)c1ccc(-c2ccc(/C=N/NC(=O)c3ccc([N+](=O)[O-])cc3)o2)cc1 | 0 | 0 | 0 | 62 | 0 | 0
CCOC(=O)C(O)C1CCc2c([nH]c3ccc(C)cc23)C1=O (centres undefined) | 0 | 0 | 0 | 0 | 0 | 0
CC1(C)CC(=O)C2=C(C1)OC1=C(C(=O)CC(C)(C)C1)C2c1cc([N+](=O)[O-])cc([N+](=O)[O-])c1O | 0 | 0 | 0 | 0 | 0 | 0
O=C1CC(=O)NC(SCC(=O)Nc2ccccc2[N+](=O)[O-])=N1 | 0 | 0 | 0 | 0 | 0 | 0
COc1ccc(NC(=O)C2CCCN(c3nc(C)cc(C)n3)C2)cc1 (centres undefined) | 0 | 0 | 0 | 0 | 0 | 0
Cc1noc(C(=O)Nc2ccccc2C(F)(F)F)c1Cl | 0 | 0 | 0 | 0 | 0 | 0
O=C(O)c1ccccc1Nc1ccc([N+](=O)[O-])cc1 | 0 | 0 | 0 | 0 | 0 | 0
CCOc1ccc2c(c1)c(N=NC(N)=S)c(O)n2C | 0 | 0 | 0 | 31.2 | 0 | 0
O=C1NC(=S)NC1=Cc1ccco1 | - | - | - | 0 | 0 | -
CCCC(=O)NC(c1ccc(OCC)cc1)c1ccc(OC)c(OC)c1 (centres undefined) | 0 | 0 | 0 | 0 | 155.7 | 0
Clc1cccc(-c2ccc(/C=N/n3cnnc3)o2)c1Cl | 0 | 0 | 0 | 34 | 0 | 0
COc1ccc(C(=O)/C=C\N2CCOCC2)cc1 | 0 | 0 | 0 | 33 | 0 | 0
CS(=O)(=O)c1ccc2nc(NC(=O)c3cc([N+](=O)[O-])cc([N+](=O)[O-])c3)sc2c1 | 0 | 0 | 0 | 0 | 0 | 0
COC(=O)C1=CN(Cc2ccccc2)C=C(C(=O)OC)C1c1cc(F)ccc1F | 0 | 0 | 0 | 0 | 122 | 0
O=C(COC(=O)c1ccccc1Cl)NCc1cccs1 | - | - | - | 0 | 0 | -
Cc1nc(Cl)c(C(=O)NCCc2ccccc2)c(C)c1[N+](=O)[O-] | 0 | 0 | 0 | 0 | 0 | 0
Nc1ccccc1C(=O)Nc1ccc(Cl)cc1Cl | 0 | 0 | 0 | 0 | 0 | 0
COc1cc2c(cc1OC)CN(CCC(C)c1ccc(Cl)cc1)CC2 (centres undefined) | 0 | 0 | 0 | 0 | 0 | 0
S=c1[nH]nc(COc2ccccc2)n1/N=C/c1cccs1 | 0 | 0 | 0 | 0 | 0 | 0
CC(C)(C)NC(=O)CN(C(=O)CS(=O)CC(=O)Nc1ccc(F)cc1)c1ccccc1 (centres undefined) | 0 | 0 | 0 | 0 | 0 | 0
CCCCC(=O)Nc1nc(-c2ccc(S(=O)(=O)N3CCOCC3)cc2)cs1 | 0 | 0 | 0 | 0 | 36 | 0
COc1ccccc1/C=C1\SC(=O)N(CC(=O)N(C)C2CCS(=O)(=O)C2)C1=O (centres undefined) | 0 | 0 | 0 | 31 | 0 | 0
CCn1cc(C(=O)N2CCN(c3ccc(C(C)=O)cc3)CC2)c2cc(OC)c(OC)cc2c1=O | 0 | 0 | 0 | 36 | 0 | -
CC(=O)Nc1nc(-c2ccccc2)cc(-c2ccco2)c1C#N | 0 | 0 | 0 | 0 | + | -
CCOc1cc2[nH]c(=S)n(CCCN(CC)CC)c(=O)c2cc1OCC | 0 | 0 | 0 | 0 | 0 | 0
N#CC(c1ccc(Cl)cc1)N1CCOCC1 (centres undefined) | 0 | 0 | 0 | 0 | 0 | -
Cc1ccccc1N1CCN(S(=O)(=O)c2nnc(NC(=O)c3ccco3)s2)CC1 | 0 | 0 | 0 | 35 | 0 | 0
CCOC(=O)CC1CCCCN1C(=O)c1ccc2oc(CCc3ccccc3)nc2c1 (centres undefined) | 0 | 0 | 0 | 0 | 0 | 0
